# Measurements as given in PubChem BioAssay (NCATS).
# Several values for one entry are separate records, joined by “and”; a condition that tells them apart may be missing. Identical values can stand only once. Results filed as inconclusive are left out. Where a call stands in place of a potency, no number is given. Values without a mark were called inactive. Activity calls are given as the source filed them. Unless noted, calls come from the whole dose curve; as a rule, active = well fitted curve in the direction sought with a large enough effect; inconclusive = small, poorly fitted or top-dose-only effect, or another doubt; inactive = no such curve, though single readings can be large; an effect the other way counts as inactive or inconclusive.
# Key:
# [1] = biological target: Calcium and integrin-binding protein 1 (Homo sapiens) (UniProt Q99828); test: Validation qHTS for Identification of Calcium Integrin Binding protein 1 (CIB1) Competitor (AID 1508618)
# In short: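 Displacement of FITC-alphaIIb peptide (100 nM) from CIB1-GST (1 uM) is monitored by polarization in quantitative HTS format; buffer carries 5 mM CaCl2 and 125 mM NaCl at pH 7.4, incubations are at room temperature.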
# [2] = Primary qHTS for small molecule stabilizers of the endoplasmic reticulum resident proteome: Secreted ER Calcium Modulated Protein (SERCaMP) assay (AID 1508630); note: potency is the fitted concentration of half-maximal effect
# In short: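 GLuc-SERCaMP-expressing SH-SY5Y cells, pretreated 16 h with compound, are challenged with thapsigargin to empty ER calcium stores; after 4 h, coelenterazine is added directly to the medium and luminescence is imaged.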
# [3] = biological target: Papain (Carica papaya) (UniProt P00784); test: Primary qHTS assay for inhibitors of the protease papain (AID 1645873);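 note: papain turnover of Z-FR-AMC read as the AMC fluorescence gain over 10 min; series mostly up to about 50 µM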
# [4] = Cell Viability qHTS for small molecule stabilizers of the endoplasmic reticulum resident proteome (AID 1508629); details: cell viability counter-screen, 100 nM thapsigargin for final 4 h;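 note: compound exposure about 46 h in total before the viability read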; note: potency is the fitted concentration of half-maximal effect;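 for max response: human SH-SY5Y neuroblastoma cells carrying the GLuc-SERCaMP reporter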
# [5] = biological target: Cytochrome P450 2D6 (Homo sapiens) (UniProt P10635); test: Cytochrome P450 family 2 subfamily D member 6 (CYP2D6) small molecule antagonists: luciferase biochemical (cell-free) qHTS assay (AID 1645840; active = well fitted curve in the direction sought with a large enough effect in the repeat runs; an effect the other way counts as inactive or inconclusive; note: nearly all actives have a fitted effect of over 55% in size; note: potency is the fitted concentration of half-maximal effect)
# In short: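 P450-Glo luminescent screen: recombinant CYP2D6 enzyme–proluciferin substrate mix preincubated with compound 10 min at room temperature, then NADPH regeneration added for 1 h at room temperature. Detection reagent added for 20 min; luciferin light read as relative luminescence units.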
# [6] = biological target: Cytochrome P450 2C9 (Homo sapiens) (UniProt P11712); test: Cytochrome P450 family 2 subfamily C member 9 (CYP2C9) small molecule antagonists: luciferase biochemical (cell-free) qHTS assay (AID 1645842; active = well fitted curve in the direction sought with a large enough effect in the repeat runs; an effect the other way counts as inactive or inconclusive; note: nearly all actives have a fitted effect of over 55% in size; note: potency is the fitted concentration of half-maximal effect)
# In short: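 Luminescence, after 20 min with luciferin detection reagent, reflected CYP2C9 turnover during a 1 h NADPH-driven reaction at 37C. Enzyme-substrate mix contained 0.4% bovine serum albumin and was preincubated with compound 10 min at room temperature.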
# [7] = Primary qHTS for inhibitors of nuclear receptor binding SET domain protein 2 (NSD2) in an isogenic RCH-ACV NSD2 p.E1099K mutant (9B) (AID 1645876); note: nearly all actives have a fitted effect of over 70% in size; note: potency is the fitted concentration of half-maximal effect
# [8] = Primary qHTS for inhibitors of nuclear receptor binding SET domain protein 2 (NSD2) in an RCH-ACV wild type WT cells (2C) (AID 1645877); note: nearly all actives have a fitted effect of over 70% in size; note: potency is the fitted concentration of half-maximal effect
# [9] = Counterscreen qHTS for small molecule stabilizers of the endoplasmic reticulum resident proteome: GLuc-NoTag assay (AID 1508627);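 note: SH-SY5Y cells given compound then 100 nM thapsigargin to empty ER calcium; series mostly up to about 76 µM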
# In short: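 SH-SY5Y cells stably expressing constitutively secreted GLuc (no SERCaMP tag) were pre-incubated 5 h, treated with compound for 19 h, then 100 nM thapsigargin for 4 h at 37C; medium GLuc read by coelenterazine luminescence.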
# [10] = biological target: Rap guanine nucleotide exchange factor 3 (Homo sapiens) (UniProt O95398); test: Confirmatory qHTS for antagonist of cAMP-regulated guanine nucleotide exchange factor 3 (EPAC1) (AID 1645880); note: nearly all actives have a fitted effect of over 55% in size
# In short: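 Nucleotide exchange uses 100 nM EPAC1, 250 nM RAP1B-BODIPY-GDP and 50 uM GDP, with compounds in a concentration-titration series. After 5 min at room temperature, fluorescence (480 nm ex/540 nm em) is read every 5 min for 30 min. Data are normalized to control ATA and DMSO.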
# [11] = biological target: Rap guanine nucleotide exchange factor 4 (Homo sapiens) (UniProt Q8WZA2); test: Confirmatory qHTS for antagonist of cAMP-regulated guanine nucleotide exchange factor 4 (EPAC2) (AID 1645885); note: nearly all actives have a fitted effect of over 25% in size
# [12] = Confirmatory qHTS for small molecule stabilizers of the endoplasmic reticulum resident proteome: Secreted ER Calcium Modulated Protein (SERCaMP) assay (AID 1508628);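 note: SH-SY5Y cells given compound 16 h then thapsigargin 100 nM for 4 h; series mostly up to about 76 µM; nearly all actives have a fitted effect of over 40% in size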
# In short: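 We seeded SH-SY5Y-GLuc-SERCaMP cells, added compounds (three concentrations in the primary run, eleven up to 76.6 uM in confirmation), incubated 16 h, depleted ER calcium with thapsigargin, and read luciferase 4 h later.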
# [13] = biological target: Calcium and integrin-binding protein 1 (Homo sapiens) (UniProt Q99828); test: Primary qHTS for Identification of Calcium Integrin Binding Protein 1 (CIB1) Competitor (AID 1508620);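 note: GST tagged CIB1 binding a fluorescein labelled alphaIIb integrin peptide tracer; top concentration of the series differs between compounds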
# In short: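 Fluorescence polarization competition: CIB1-GST (1 uM final) preincubated with compound 15 min at room temperature, then FITC-labeled alphaIIb peptide (100 nM final) added for another 15 min. Polarization read at Ex 480/Em 540.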
# [14] = biological target: Cytochrome P450 3A4 (Homo sapiens) (UniProt P08684); test: Cytochrome P450 family 3 subfamily A member 4 (CYP3A4) small molecule antagonists: luciferase qHTS assay (AID 1645841; active = well fitted curve in the direction sought with a large enough effect in the repeat runs; an effect the other way counts as inactive or inconclusive; note: nearly all actives have a fitted effect of over 45% in size)
# In short: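 P450-Glo CYP3A4 enzyme with proluciferin substrate was preincubated with DMSO-dissolved compounds for 10 min at room temperature. NADPH regeneration solution started a 1 h reaction. Detection reagent stopped it, and luminescence was read after 20 min.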
# [15] = A High-Content qHTS Against Drug Library for the Identification of Small Molecules that Inhibit DYT1 Early Onset Primary Dystonia-Associated Cell Pathology (AID 1645839; calls by dose curve; note: series mostly up to about 46 µM)
# In short: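 Readout: %pathology, the punctate EGFP-TorsinA distribution from imaging, as the primary channel and cell count as the toxicity counterscreen. HEK293 Flp-In cells expressing delE TorsinA were induced with tetracycline and treated with compound for 48 h.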
# Chain of Cytochrome P450 2D6 (Homo sapiens) (P10635 whole entry, looked up): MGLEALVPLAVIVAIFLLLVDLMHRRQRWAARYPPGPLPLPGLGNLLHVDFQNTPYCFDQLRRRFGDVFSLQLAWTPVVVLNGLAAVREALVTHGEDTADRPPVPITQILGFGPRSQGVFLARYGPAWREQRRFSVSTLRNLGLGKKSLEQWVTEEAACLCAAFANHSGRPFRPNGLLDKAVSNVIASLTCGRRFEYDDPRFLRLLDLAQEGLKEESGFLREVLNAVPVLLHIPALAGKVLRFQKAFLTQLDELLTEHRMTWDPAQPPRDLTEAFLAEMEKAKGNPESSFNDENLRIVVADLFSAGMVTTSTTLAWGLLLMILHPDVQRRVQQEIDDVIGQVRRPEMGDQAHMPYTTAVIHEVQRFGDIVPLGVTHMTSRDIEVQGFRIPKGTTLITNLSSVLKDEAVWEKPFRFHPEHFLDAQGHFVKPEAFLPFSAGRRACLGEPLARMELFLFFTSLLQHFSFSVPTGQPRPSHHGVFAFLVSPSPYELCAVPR
# Chain of Calcium and integrin-binding protein 1 (Homo sapiens) (Q99828 whole entry, looked up): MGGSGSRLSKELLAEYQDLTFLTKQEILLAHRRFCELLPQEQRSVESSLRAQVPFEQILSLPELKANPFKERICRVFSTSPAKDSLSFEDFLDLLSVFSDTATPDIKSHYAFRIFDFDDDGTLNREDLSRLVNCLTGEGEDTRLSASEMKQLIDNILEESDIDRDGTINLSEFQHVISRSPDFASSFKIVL
# Chain of Cytochrome P450 2C9 (Homo sapiens) (P11712 whole entry, looked up): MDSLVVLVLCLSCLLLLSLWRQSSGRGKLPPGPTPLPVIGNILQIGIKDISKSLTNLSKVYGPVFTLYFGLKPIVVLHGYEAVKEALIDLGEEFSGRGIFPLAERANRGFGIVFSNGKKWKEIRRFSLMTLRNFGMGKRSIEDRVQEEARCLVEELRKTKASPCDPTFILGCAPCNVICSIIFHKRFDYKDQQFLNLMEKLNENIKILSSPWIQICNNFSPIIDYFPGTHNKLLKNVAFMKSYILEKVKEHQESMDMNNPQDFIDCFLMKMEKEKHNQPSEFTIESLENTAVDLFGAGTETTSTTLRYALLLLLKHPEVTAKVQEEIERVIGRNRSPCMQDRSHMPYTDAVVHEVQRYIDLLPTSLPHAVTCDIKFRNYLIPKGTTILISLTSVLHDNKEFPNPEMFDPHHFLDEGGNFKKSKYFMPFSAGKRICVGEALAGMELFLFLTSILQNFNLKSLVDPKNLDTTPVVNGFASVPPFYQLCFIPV
# Chain of Rap guanine nucleotide exchange factor 3 (Homo sapiens) (O95398 whole entry, looked up): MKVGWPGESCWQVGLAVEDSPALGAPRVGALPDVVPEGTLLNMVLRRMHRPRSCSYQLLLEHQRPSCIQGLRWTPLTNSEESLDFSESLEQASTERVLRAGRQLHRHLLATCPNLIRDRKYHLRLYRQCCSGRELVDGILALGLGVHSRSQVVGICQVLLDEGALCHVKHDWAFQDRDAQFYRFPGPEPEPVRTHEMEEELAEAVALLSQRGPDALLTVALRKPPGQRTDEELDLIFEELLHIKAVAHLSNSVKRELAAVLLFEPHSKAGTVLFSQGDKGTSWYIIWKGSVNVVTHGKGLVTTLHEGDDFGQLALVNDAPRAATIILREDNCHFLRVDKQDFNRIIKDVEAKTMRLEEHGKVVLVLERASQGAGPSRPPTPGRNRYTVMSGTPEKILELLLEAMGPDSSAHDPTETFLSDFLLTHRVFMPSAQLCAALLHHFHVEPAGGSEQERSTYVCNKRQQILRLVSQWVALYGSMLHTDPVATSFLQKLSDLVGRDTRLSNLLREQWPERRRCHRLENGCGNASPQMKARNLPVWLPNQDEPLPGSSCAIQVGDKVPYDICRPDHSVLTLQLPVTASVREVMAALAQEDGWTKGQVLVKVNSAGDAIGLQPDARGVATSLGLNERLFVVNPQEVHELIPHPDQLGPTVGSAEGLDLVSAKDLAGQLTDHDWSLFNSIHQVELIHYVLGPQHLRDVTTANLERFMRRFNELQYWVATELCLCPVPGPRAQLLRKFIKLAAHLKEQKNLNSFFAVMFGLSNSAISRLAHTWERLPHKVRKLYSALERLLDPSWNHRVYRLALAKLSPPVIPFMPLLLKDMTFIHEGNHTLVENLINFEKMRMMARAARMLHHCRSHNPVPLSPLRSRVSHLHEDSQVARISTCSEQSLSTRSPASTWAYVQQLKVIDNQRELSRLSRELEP
# Chain of Papain (Carica papaya) (P00784 whole entry, looked up): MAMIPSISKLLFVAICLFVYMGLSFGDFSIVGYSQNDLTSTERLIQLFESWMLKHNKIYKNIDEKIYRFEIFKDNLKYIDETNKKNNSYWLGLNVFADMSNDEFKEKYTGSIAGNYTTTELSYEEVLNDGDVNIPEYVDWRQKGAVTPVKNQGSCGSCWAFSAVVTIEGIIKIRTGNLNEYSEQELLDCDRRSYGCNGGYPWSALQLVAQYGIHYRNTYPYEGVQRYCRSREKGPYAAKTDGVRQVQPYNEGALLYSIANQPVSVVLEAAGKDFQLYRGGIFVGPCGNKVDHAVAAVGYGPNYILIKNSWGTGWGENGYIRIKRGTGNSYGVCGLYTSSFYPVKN
# Chain of Cytochrome P450 3A4 (Homo sapiens) (P08684 whole entry, looked up): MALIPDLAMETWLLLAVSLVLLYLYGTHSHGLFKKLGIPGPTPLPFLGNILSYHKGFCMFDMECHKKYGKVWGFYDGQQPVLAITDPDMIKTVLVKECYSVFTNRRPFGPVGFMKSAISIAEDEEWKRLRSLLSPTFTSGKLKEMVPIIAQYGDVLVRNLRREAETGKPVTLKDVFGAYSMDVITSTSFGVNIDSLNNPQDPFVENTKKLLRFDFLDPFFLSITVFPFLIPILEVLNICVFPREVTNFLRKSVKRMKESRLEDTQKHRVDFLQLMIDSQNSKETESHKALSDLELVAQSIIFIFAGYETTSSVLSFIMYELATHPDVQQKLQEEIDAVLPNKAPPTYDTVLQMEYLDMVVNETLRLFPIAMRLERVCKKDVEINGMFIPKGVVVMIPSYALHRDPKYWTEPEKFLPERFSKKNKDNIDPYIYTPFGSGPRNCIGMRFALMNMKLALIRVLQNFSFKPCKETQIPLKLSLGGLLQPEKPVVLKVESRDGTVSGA
# Chain of Rap guanine nucleotide exchange factor 4 (Homo sapiens) (Q8WZA2 whole entry, looked up): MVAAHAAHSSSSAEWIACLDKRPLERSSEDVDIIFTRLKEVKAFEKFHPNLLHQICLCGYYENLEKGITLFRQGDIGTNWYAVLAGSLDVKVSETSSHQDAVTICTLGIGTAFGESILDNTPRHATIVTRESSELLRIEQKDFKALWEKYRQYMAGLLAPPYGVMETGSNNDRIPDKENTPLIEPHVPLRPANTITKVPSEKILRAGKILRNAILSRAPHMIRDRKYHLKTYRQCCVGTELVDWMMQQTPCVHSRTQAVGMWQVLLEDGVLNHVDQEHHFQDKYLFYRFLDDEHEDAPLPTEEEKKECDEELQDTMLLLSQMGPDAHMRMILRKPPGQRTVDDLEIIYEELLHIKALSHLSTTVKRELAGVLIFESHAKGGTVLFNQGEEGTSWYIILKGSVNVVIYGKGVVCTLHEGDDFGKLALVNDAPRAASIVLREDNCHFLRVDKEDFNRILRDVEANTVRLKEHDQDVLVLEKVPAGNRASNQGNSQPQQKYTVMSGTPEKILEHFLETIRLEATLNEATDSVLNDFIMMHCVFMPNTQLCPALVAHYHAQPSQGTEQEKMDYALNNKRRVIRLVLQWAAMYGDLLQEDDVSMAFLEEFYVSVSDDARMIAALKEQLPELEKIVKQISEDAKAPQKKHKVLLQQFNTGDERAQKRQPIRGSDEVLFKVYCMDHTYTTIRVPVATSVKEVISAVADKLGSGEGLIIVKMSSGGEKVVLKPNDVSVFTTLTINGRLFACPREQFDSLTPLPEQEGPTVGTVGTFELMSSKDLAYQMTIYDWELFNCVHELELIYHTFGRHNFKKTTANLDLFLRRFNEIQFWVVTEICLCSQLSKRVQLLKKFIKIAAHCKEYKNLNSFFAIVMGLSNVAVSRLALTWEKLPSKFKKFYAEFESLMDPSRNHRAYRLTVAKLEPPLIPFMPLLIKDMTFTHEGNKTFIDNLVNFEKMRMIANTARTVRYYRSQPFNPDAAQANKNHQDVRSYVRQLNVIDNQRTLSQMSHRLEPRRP
smiles,measurement,setting,value
C=CCc1cccc(C=NNC(=O)CN2CCN(Cc3ccccc3)CC2)c1O,outcome,[1],inactive
same,Potency,[2],inactive
same,outcome,[3],inactive
NS(=O)(=O)c1cc(Cl)c(Cl)c(S(N)(=O)=O)c1,max response,[4],21%
same,Potency,[5],inactive
same,Potency,[6],inactive
same,Potency,[7],inactive
same,Potency,[8],inactive
O=C(CCCN1CCN(c2ccc(F)cc2)CC1)NC1c2ccccc2CSc2ccccc21 (stereo not given),Potency,[4],25.1 µM (active)
same,Potency,[6],8.71 µM (active)
CC(C)C[C@H](NC(=O)c1cc2ccccc2s1)C(=O)N1CCN(C(=O)[C@H](CO)NS(=O)(=O)c2ccc(Cl)cc2Cl)CC1,Potency,[2],23.7 µM (active)
same,Potency,[7],23.5 µM (active)
same,Potency,[8],20.9 µM (active)
Cc1cc2nc3c(=O)[nH]c(=O)nc-3n(CC(O)C(O)C(O)CO)c2cc1C (stereo not given),Potency,[9],inactive
same,Potency,[10],inactive
same,Potency,[11],inactive
O[C@@H](COc1cccc2ncccc12)CN1CCN(C2c3ccccc3[C@@H]3[C@H](c4ccccc42)C3(F)F)CC1 (stereo not given in full),Potency,[9],inactive
same,Potency,[5],13.8 µM (active) and 10.7 µM (active)
same,Potency,[6],10.7 µM (active)
same,Potency,[8],10.6 µM (active)
CN(C(Cc1ccc(OS(=O)(=O)c2cccc3cnccc23)cc1)C(=O)N1CCN(c2ccccc2)CC1)S(=O)(=O)c1cccc2cnccc12 (stereo not given),Potency,[12],inactive
same,Potency,[8],6.51 µM (active)
C[C@H](c1ccc(F)cc1CCCC(=O)O)N(c1cc(F)ccc1F)S(=O)(=O)c1ccc(Cl)cc1,Potency,[13],inactive
same,Potency,[2],inactive
same,Potency,[5],16.9 µM (active)
same,Potency,[6],8.49 µM (active)
CC(=O)N1CCN(c2ccc(OCc3nn(C)c(C)c3-c3cccc4c(CCCOc5cc(C)c(Cl)c(C)c5)c(C(=O)O)n(Cc5cccnc5)c34)cc2)CC1,Potency,[13],inactive
same,Potency,[2],inactive
Cn1c(=O)c(Oc2ccc(F)cc2F)cc2cnc(NC3CCOCC3)nc21,Potency,[13],inactive
same,Potency,[2],inactive
CON(C)C(=O)N1N=C(c2cc(F)ccc2F)S[C@]1(CCCN)c1ccccc1,Potency,[13],inactive
same,Potency,[2],inactive
CC(C)CN(C[C@H](O)[C@H](Cc1ccccc1)NC(=O)O[C@H]1CCOC1)S(=O)(=O)c1ccc(N)cc1,Potency,[13],inactive
same,Potency,[2],inactive
Oc1cc(O)cc(C=Cc2ccc(O)c(O)c2)c1,Potency,[13],inactive
same,Potency,[2],inactive
CC[C@]1(O)C[C@H]2CN(CCC3=c4ccccc4=N[C]3[C@@](C(=O)OC)(c3cc4c(cc3OC)N(C)[C@H]3[C@@](O)(C(N)=O)[C@H](O)[C@]5(CC)C=CCN6CC[C@]43[C@@H]65)C2)C1,Potency,[13],inactive
same,Potency,[2],inactive
C[C@H]1[C@H](O)O[C@@H]2O[C@@]3(C)CC[C@@H]4[C@H](C)CC[C@@H]1[C@@]24OO3,Potency,[13],inactive
same,Potency,[2],inactive
CCCCC(C=O)NC(=O)C(CC(C)C)NC(=O)OCc1ccccc1 (stereo not given),Potency,[13],inactive
same,Potency,[2],inactive
CC[C@H](C)C(=O)O[C@H]1C[C@H](O)C=C2C=C[C@H](C)[C@H](CC[C@@H](O)C[C@@H](O)CC(=O)O)[C@H]21,Potency,[13],inactive
same,Potency,[2],inactive
same,Potency,[5],inactive
same,outcome,[14],inactive
same,Potency,[6],inactive
same,Potency,[7],inactive
same,Potency,[8],inactive
CN(C)CCOc1ccc(-c2nc(-c3ccc4c(c3)CCC4=NO)c(-c3ccncc3)[nH]2)cc1,Potency,[13],inactive
same,Potency,[2],inactive
O=c1[nH]c(=O)n([C@H]2C[C@@H](O)[C@@H](CO)O2)cc1C(F)(F)F,Potency,[13],inactive
same,Potency,[2],inactive
CC(=O)OCC(=O)[C@@]12OC(C)(C)O[C@H]1C[C@H]1[C@@H]3C[C@H](F)C4=CC(=O)C=C[C@]4(C)[C@@]3(F)[C@@H](O)C[C@@]12C,Potency,[13],inactive
same,Potency,[2],inactive
CCNC(=O)[C@H]1O[C@@H](n2cnc3c(N)nc(NCCc4ccc(CCC(=O)O)cc4)nc32)[C@H](O)[C@H]1O,Potency,[13],inactive
same,Potency,[2],inactive
O=c1[nH]c(=O)n([C@H]2C[C@@H](O)[C@@H](CO)O2)cc1I,Potency,[13],inactive
same,Potency,[2],inactive
OCCn1cc(-c2ccc3c(c2)CCC3=NO)c(-c2ccncc2)n1,Potency,[13],inactive
same,Potency,[2],inactive
CN(C)CCOc1ccc(C(=C(CCCl)c2ccccc2)c2ccccc2)cc1,Potency,[13],inactive
same,Potency,[2],inactive
CC1CCN(c2cc(N3CCN(C)CC3)ccc2NC(=O)c2cc(C#N)c[nH]2)CC1,Potency,[13],inactive
same,Potency,[2],inactive
same,Potency,[5],1.2 µM (active)
CCCCC[C@H](O)C=C[C@H]1[C@H](O)CC(=O)[C@H]1CC=CCCCC(=O)O,Potency,[13],inactive
same,Potency,[2],inactive
same,outcome,[15],inactive
same,Potency,[5],inactive
same,Potency,[6],inactive
same,Potency,[7],0.417 µM (active)
CCC(=O)OCC(=O)[C@@]1(OC(=O)CC)[C@@H](C)C[C@@H]2[C@H]3CCC4=CC(=O)C=C[C@]4(C)[C@@]3(F)[C@@H](O)C[C@@]21C,Potency,[13],inactive
same,Potency,[2],inactive
COc1ccnc(CS(=O)c2nc3ccc(OC(F)F)cc3[nH]2)c1OC (stereo not given),Potency,[13],inactive
same,Potency,[2],inactive
same,outcome,[15],inactive
same,Potency,[6],27.5 µM (active) and 21.3 µM (active)
same,Potency,[7],15 µM (active) and 18.6 µM (active)
same,Potency,[8],15 µM (active) and 18.6 µM (active)
